TEAD-YAP inh: TEAD-YAP interaction inhibition; HEK-TIYL cells, TEAD-Gal4/YAP UAS-luciferase luminescence; inhibition, % at 9.12 µM; 1.4% of 640,000 active; AID 1259422; in the data active = inhibition above about 32%
GPR151 activ: activates the human receptor GPR151; 1% of 650,000 active; activation, % at 11.2 µM; PathHunter beta-arrestin GPR151 cells, luminescence; Q8TDV0; AID 1508602; in the data active = activation above about 4.9%
Target sequence (Q8TDV0 whole entry, looked up): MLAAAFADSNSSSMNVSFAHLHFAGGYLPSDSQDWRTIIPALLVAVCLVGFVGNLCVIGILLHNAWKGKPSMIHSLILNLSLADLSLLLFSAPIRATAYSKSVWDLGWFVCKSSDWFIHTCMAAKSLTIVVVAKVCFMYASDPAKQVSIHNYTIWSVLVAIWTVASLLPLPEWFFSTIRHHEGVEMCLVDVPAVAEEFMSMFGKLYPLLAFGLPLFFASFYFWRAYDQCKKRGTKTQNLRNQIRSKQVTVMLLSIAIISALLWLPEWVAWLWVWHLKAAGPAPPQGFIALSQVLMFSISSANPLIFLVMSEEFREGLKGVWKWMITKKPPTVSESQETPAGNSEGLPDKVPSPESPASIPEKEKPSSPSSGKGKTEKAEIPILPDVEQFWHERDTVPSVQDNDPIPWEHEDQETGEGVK
FBW7 activator: activators of human E3 ligase FBW7 | AlphaScreen FBW7–phospho-cyclin E peptide binding, activator screen | normalized activity (activation), % at 26.1 µM | 0.13% of 650,000 active; in the data active = normalized activity above about 1.9%;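 note: purified mutant Fbw7 with reduced substrate affinity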
MITF primary: blocks human microphthalmia-associated transcription factor | AlphaScreen MITF homodimerization, bead proximity signal | O75030 | inhibition, % at 2.6 µM | 0.91% of 650,000 active; in the data active = inhibition above about 50%
GPR151 conf act: human GPR151 activation, confirmation screen | GPR151 PathHunter beta-arrestin cells, luminescence, 90 min; % of EA-reagent control over plate median | 6,700 tested, under 10 active | activation, % at 11.2 µM | shares compounds with GPR151 activ;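 active = mean percent activation across replicates above the confirmation screen cutoff of 4.91%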
GPR119 ag: GPR119 activation, counter-screen for GPR151 activators; activation, % at 11.2 µM; 0.3% of 6,700 active; GPR119 PathHunter beta-arrestin cells, luminescence, 90 min; 0 = compound-well median, 100 = enzyme-acceptor control; shares compounds with GPR151 activ;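 active = mean percent activation in the counterscreen above 29.09%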;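 note: counterscreen on off-target GPR119 to flag nonselective hits from the GPR151 activator screen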
Hits are given with their value; – = inactive; · = not tested or not shown; ! = not active in a repeat. Rows were chosen to be rich in hits. Some 3.5% of all compounds tested hit in one or more screens of this group.

SMILES	TEAD-YAP inh	GPR151 activ	FBW7 activator	MITF primary	GPR151 conf act	GPR119 ag
Cc1cncc2cccc(NC3CCN(C(=O)C(N)c4ccc(Cl)cc4)CC3)c12 (stereo not given)	–	–	–	–	·	·
O=C(CC(NCc1ccccc1)C(=O)O)Nc1cc(Cl)ccc1Cl (stereo not given)	–	7.2	–	–	–	–
C/C(=N\NC(=S)NCc1ccco1)c1cccc([N+](=O)[O-])c1	–	5.0	–	–	–	–
CCN(CC)C(=O)C1CCCN(c2nc3ncnc(Nc4ccc(Oc5ccccc5)cc4)c3[nH]2)C1 (stereo not given)	–	5.8	–	–	–	–
COCC(=O)NCC1CCC2(CCN(C/C(C)=C/c3ccccc3)CC2)O1 (stereo not given)	–	5.1	–	–	–	–
CN1CCN(CCOCCOc2ccc(Cl)cc2)CC1	–	–	–	–	·	·
Clc1cccc(N2CCN(c3ncnc4c3nc3n4CCCCC3)CC2)c1	41	12	–	–	–	–
COc1ccc2c(c1)CC(c1nc3ncc(-c4ccnc(N)n4)cc3[nH]1)CO2 (stereo not given)	–	–	–	–	·	·
O=C(COc1ccc(Cl)cc1Cl)NC1CC2CCC1C2 (stereo not given)	–	5.3	–	–	–	–
Cc1nc(-n2cccc2)sc1C(=O)N1CCN(Cc2csc(-c3ccccc3)n2)CC1	–	–	–	–	·	·
O=c1[nH]c(SCc2cc(=O)n3ccccc3n2)nc2c1CCC2	–	–	–	–	·	·
O=C(CCC(=O)Nc1ccccc1Cl)NNC(=O)c1ccccc1[N+](=O)[O-]	–	7.5	–	–	–	–
CC(=O)c1ccc(NC(=O)NNC(=O)c2ccccn2)cc1	–	–	–	–	·	·
COc1ccc(Nc2nc(=S)[nH]c3cc(OC)c(OC)cc23)cc1OC	–	6.6	–	–	–	–
Cc1ccc(C)c(OCC(=O)NCCCN(C)C)c1	–	9.1	–	–	–	–
CCN(CC)C(=O)C1CCCN(c2nc(Nc3cc(OC)c(OC)c(OC)c3)c3ncn(C4CCCCC4)c3n2)C1 (stereo not given)	–	12	–	–	–	–
Cc1ccc(OCCNC(=O)C(=O)Nc2ccccc2C)cc1	–	–	–	–	·	·
COc1ccc(CN2CCN(C(=O)CC(C)C)CC2)c(OC)c1OC	–	–	–	–	·	·
Cc1cccc(C)c1NC(=O)Nc1c(C)n(C)n(-c2ccccc2)c1=O	–	–	–	–	·	·
CSc1ccc(CC(=O)Nc2nc3c(Cl)cccc3s2)cc1	–	–	–	–	·	·
Cc1cc2nnc(SCC(=O)Nc3sc4c(c3C#N)CCCCC4)n2c2ccccc12	–	5.9	–	–	–	–
CCCCCc1ccc(OCCOCCn2c[n+](C)c3ccccc32)c(CCCCC)c1	52	4.9	–	–	–	–
C/C(=N\Nc1cccc(C)c1C)c1c(O)cc(C)oc1=O	–	–	–	–	·	·
O=C(c1ccc(C(=O)N(C2CCCCC2)C2CCCCC2)cc1)N(Cc1ccccc1)Cc1ccccc1	–	–	–	–	·	·
Cc1ccc2c(c1)-c1c(ssc1=S)C(C)(C)N2C(=O)c1ccccc1Cl	–	6.2	–	–	–	–
SMILES	TEAD-YAP inh	GPR151 activ	FBW7 activator	MITF primary	GPR151 conf act	GPR119 ag
N#CCSc1nc2ccccc2c(=O)n1Cc1ccc2c(c1)OCO2	–	5.1	–	–	–	–
CCCNc1nc(-c2ccccc2)nc2cc(OC)c(OC)cc12	–	–	–	–	·	·
O=C(COC(=O)C1CCC(=O)N1)Nc1nc2ccccc2s1 (stereo not given)	–	6.0	–	–	–	–
CC1CCc2c(sc3ncn4c(=O)n(CCN(C)C)nc4c23)C1 (stereo not given)	–	–	–	–	·	·
CC(=O)c1c(C)[nH]c(C(=O)Nc2ccc3nc(C)sc3c2)c1C	–	–	–	–	·	·
CCOc1ccc(NCC(=O)N/N=C/c2ccccc2O)cc1	–	5.4	–	–	–	–
CC(C)NC(=O)CSc1nc(-c2ccco2)cc(C(F)(F)F)n1	–	–	–	–	·	·
CCOc1ccc(-n2c(C)c(C(C)=O)c3cc(OC(C)=O)ccc32)cc1	–	5.3	–	–	–	–
Cc1ccc(C(=O)C2=C(O)C(=O)N(CCN3CCOCC3)C2c2ccccn2)o1 (stereo not given)	–	7.9	–	–	–	–
CCOC(=O)c1c(C)[nH]c(NC(=O)Nc2ccc(OCC)cc2)c1C	–	6.0	–	–	–	–
CC1(C)NC(=O)N(c2ccc([N+](=O)[O-])c(C(F)(F)F)c2)C1=O	–	5.5!	–	–	–	–
CC(C)[C@@H]1NC(=O)[C@H]2CN(C(=O)c3ccc(Cl)cc3)CCN2C1=O	–	–	–	–	·	·
Cc1c(C(=O)O)cccc1-c1ccc(/C=C(\C#N)C(=O)NCc2ccco2)o1	–	–	–	–	·	·
COc1ccc(NS(=O)(=O)c2ccc(OC)c(Cl)c2Cl)cc1OC	–	11	–	–	–	–
Cc1ccc(C(=O)Nc2ccc(Br)cn2)cc1[N+](=O)[O-]	–	–	–	–	·	·
COc1ccc(/C=N/NC(=O)COc2ccccc2OC)cc1	–	–	–	–	·	·
COc1ccc(S(=O)(=O)Nc2cccnc2)cc1C	–	–	–	–	·	·
Cc1cnc(Nc2ccncn2)nc1NCc1cccc(C(F)(F)F)c1	–	–	–	–	·	·
COc1ccc(NS(=O)(=O)c2ccc(N/C=C\C(=O)c3ccccc3)cc2)nn1	–	7.2	–	–	–	–
CC(C)(C)NC(=O)CN(Cc1ccccc1)S(=O)(=O)c1ccc(F)cc1	–	5.3	–	–	–	–
Cc1ccc(C(=O)NCc2ccccc2)o1	–	–	–	–	·	·
O=C(CNc1n[nH]c(=O)[nH]c1=O)N/N=C/c1ccccc1	–	8.1	–	–	–	–
Cc1nc2nc(-c3ccccc3)[nH]n2c(=O)c1Cl	–	–	–	–	·	·
Cc1nc2ccccn2c1C(=O)Nc1ccccc1	–	–	–	–	·	·
CSc1cccc(N2C(=O)C3CCCN3C2=S)c1 (stereo not given)	–	–	–	–	·	·
SMILES	TEAD-YAP inh	GPR151 activ	FBW7 activator	MITF primary	GPR151 conf act	GPR119 ag
COc1cc(-c2cc(=O)c3cc(O)ccc3o2)cc(OC)c1OC	–	–	–	–	·	·
Cc1cccc(Cc2c(C)nc3c(C(=O)NCC4CCCO4)cnn3c2C)c1 (stereo not given)	–	5.1	–	–	–	–
Nc1nc(NCCCN2CCCC2=O)cc(Nc2ccc(N3CCOCC3)cc2)n1	–	–	–	–	·	·
CCOC(=O)CN1CC(O)=C(C=NCc2ccccc2)C1=O	–	7.4	–	–	–	–
CC1CN(CCOCCOc2c(Cl)cccc2Cl)CC(C)O1 (stereo not given)	–	8.4	–	–	–	–
CC(C)CC(=O)Nc1ccc(C(=O)O)cc1	–	–	–	–	·	·
Cc1cccc(NC(=O)c2nc[nH]c2C(=O)Nc2cccc(C)c2)c1	–	6.6	–	–	–	–
CN1C/C(=C/c2ccco2)C(=O)/C(=C/c2ccco2)C1	–	–	–	–	·	·
CC(C)c1nnc(C2CCN(C(=O)Cn3c(=O)oc4ccccc43)CC2)o1	–	9.7	–	–	–	–
